A number with no mark means an inactive call. How the calls were made is not given here.

The target of the assay is 5-HT7b receptor (human, UniProt P34969). The assay is described as follows: primary screen, binary call; higher = more effect of the substance. Also on record: hit call from the mean of at least two separate experiments. The settings on record: 10 µM.
Chain of 5-HT7b receptor (P34969 whole entry, looked up): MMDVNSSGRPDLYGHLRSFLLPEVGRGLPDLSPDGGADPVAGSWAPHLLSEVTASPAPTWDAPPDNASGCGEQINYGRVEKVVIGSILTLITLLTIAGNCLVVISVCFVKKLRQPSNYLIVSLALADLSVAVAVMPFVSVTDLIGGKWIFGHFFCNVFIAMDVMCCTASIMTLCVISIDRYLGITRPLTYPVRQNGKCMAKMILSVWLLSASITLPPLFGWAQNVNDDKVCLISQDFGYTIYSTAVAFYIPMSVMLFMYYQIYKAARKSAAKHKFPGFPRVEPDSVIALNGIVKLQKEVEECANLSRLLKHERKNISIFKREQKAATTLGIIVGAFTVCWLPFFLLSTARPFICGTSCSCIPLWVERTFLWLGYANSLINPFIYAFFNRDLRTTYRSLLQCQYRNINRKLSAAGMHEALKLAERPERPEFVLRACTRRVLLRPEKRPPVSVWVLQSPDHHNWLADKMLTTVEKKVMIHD
Take `N#CC1CCS(=O)(=O)C1` (stereo not shown): the 5-HT7 is 0. Next, `Cc1ccc(C)n1Cc1ccccc1Cl`: 0. The figure for `COc1ccccc1C1CCNCC1` is 1 (active). Next, `CC1(C)OC(=O)c2cc(Br)c(O)cc2O1`: 0.

With `Oc1ccc(-n2cncn2)cc1`, the 5-HT7 was 0. The figure for `Cc1cc(-c2ccccc2)n[nH]1` is 0. The figure for `COC(=O)c1c(C)nc(C2CC2)[nH]c1=O` is 0. As for `CC(=O)c1sc(-c2ccc(O)cc2)nc1C`, the 5-HT7 is 0.

In the case of `O=C1CCC(=O)N(c2ccccc2)N1`, the 5-HT7 was 0. As for `Cc1cnc(C(F)(F)F)cn1`, the 5-HT7 was 0. The figure for `O=c1ccc2c([nH]1)CCCC2` is 0; for `c1ccc(-c2ccncc2)cc1` it is 0.

Regarding `CN(C)c1cc(CN)ccn1`, the 5-HT7 is 0. Next, `Cc1nc(-c2ccccc2)cs1`: 0; `CC(CN)N1CCc2sccc2C1` (stereo not shown): 0; `CC1C(=O)NC(=O)N1c1ccc(Cl)cc1` (stereo not shown): 0. Next, `O=C1CNCCN1c1ccccc1`: 0; `Cc1nccn1Cc1cccc(C#N)c1`: 0. As for `O=C1NC2(CCCC2)Nc2ccccc21`, the 5-HT7 was 0.

In the case of `Cn1c(N)nc2ccccc21`, the 5-HT7 is 0.

`O=C(Nc1ccccc1)C1CC1`: the 5-HT7 is 0. Turning to `O=C(O)CC1CCC(=O)N1` (stereo not shown), the 5-HT7 was 0. Next, `NC1CCc2ccccc21` (stereo not shown): 0; `CC(=O)c1ccc2c(c1)CNCC2`: 0. The figure for `O=C(O)C1CCCN(C(=O)N2CCCC2)C1` (stereo not shown) is 0; for `Nc1ccc(SC(F)F)cc1` it is 0.

Turning to `N#Cc1ccc(C(=O)N2CCOCC2)cc1`, the 5-HT7 was 0. On to `c1cnc2c(c1)NCCC2`, for which the 5-HT7 is 0. Take `CS(=O)(=O)c1ccc(OC(F)(F)F)cc1`: the 5-HT7 is 0. Next, `CCCN1C(=O)CC(=O)NC1=S`: 0; `COc1ccc(CN2CCNCC2)cc1F`: 0.

(Values after article PMC8159961, “Exploring protein hotspots by optimized fragment pharmacophores” (Nature Communications, 2021).)
